Assay outcomes as filed in PubChem.
HT1080 IDH1KD tx: qHTS for induction of synthetic lethality in tumor cells producing 2HG: qHTS for the HT-1080-IDH1KD cell line. HT-1080 IDH1 knockdown viability, ATP luminescence, 48 h. Potency, µM (series often up to 46.1 µM), for inactives: at the top dose activity, negative = toxicity, usual class: cytotoxic. actives 2% (n = 360,000);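 note: 0% = DMSO wells and -100% = cell-free medium wells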
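CellTiter-Glo luminescence after 48 h compound exposure at 37 degrees C of IDH1-knockdown HT-1080 cells in 5% FBS RPMI. %Activity scaled between DMSO wells and cell-free media wells, with curves fitted and assigned curve classes.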
KB-3-1 tox: qHTS assay for MDR1-selective chemotherapeutics: Primary screen using the parental adenocarcinoma cell KB-3-1. actives 1.4% (n = 400,000). KB-3-1 viability, CellTiter-Glo ATP luminescence, 72 h. Potency, µM (series often up to 46.1 µM), actives largely listed as cytotoxic; note: % is set by controls: 0 for no effect and ±100 for the full control effect; nearly all actives have a fitted effect of over 60% in size
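Cytotoxicity measured as CellTiter-Glo luminescence after 72 h at 37 C. Compound titrations were pinned onto drug-naive KB-3-1 parental adenocarcinoma cells grown in DMEM with 10% FBS, and normalized data fitted to concentration-response curves.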
SW480 rerep: A quantitative high throughput screen for small molecules that induce DNA re-replication in SW480 colon adenocarcinoma cells. SW480 DNA re-replication, Hoechst DNA content imaging, 48 h. Potency, µM (doses to about 46.1 µM), inactives show at the top dose re-replication activation, usual class: activators. actives 1.8% (n = 340,000). AID 624297, 2012; note: % of control where 0% means no effect; nearly all actives have a fitted effect of over 55% in size
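First, 250 cells per well were seeded. Next, compound or vehicle (23 nL) was pinned in, plates sat 48 hr at 37 C. Finally Hoechst was added for 40 min before fluorescence scanning.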
KB-V1 MDR tox: qHTS assay for MDR1-selective chemotherapeutics: Primary screen using the drug-selected MDR subline cells KB-V1; KB-V1 MDR cells viability, CellTiter-Glo, 72 h; Potency, µM (top dose mostly 46.1 µM), actives largely listed as cytotoxic; actives 3.4% (n = 400,000); note: % is set by controls: 0 for no effect and ±100 for the full control effect; nearly all actives have a fitted effect of over 60% in size
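In this primary screen, KB-V1 cells overexpressing P-gp are incubated with library compounds (lowest to highest concentration) for 72 h at 37 degrees C before a luminescent ATP viability read.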
MCF10A rerep: A quantitative high throughput screen for small molecules that induce DNA re-replication in MCF 10a normal breast cells; MCF 10A DNA re-replication, Hoechst nuclear intensity, 48 h; Potency, µM (highest dose often 46.1 µM), without a hit: at the highest dose activity, positive = re-replication, actives largely listed as activators; actives 2.9% (n = 350,000); AID 624296, 2012; note: % of control where 0% means no effect; nearly all actives have a fitted effect of over 50% in size
HT1080-NT tox: qHTS for induction of synthetic lethality in tumor cells producing 2HG: qHTS for the HT-1080-NT fibrosarcoma cell line | HT-1080-NT fibrosarcoma viability, CellTiter-Glo ATP luminescence, 48 h | Potency, µM (doses to about 46.1 µM), inactives show at the highest dose activity, negative = less viability, usual class: cytotoxic | actives 1.6% (n = 360,000);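 note: NT is the 2HG producing partner of a matched IDH1 knockdown line; 0% = DMSO-treated cells and -100% = media-only wells without cells; nearly all actives have a fitted effect of over 55% in size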
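Viability by CellTiter-Glo luminescence after 48 h compound exposure at 37C of HT-1080-NT cells (750/well, RPMI, 5% FBS). % activity scaled between DMSO wells and medium-only wells, then curve-fitted and categorized by curve class.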
* hit, by the source's call; i = inactive; ? = inconclusive; · = no result shown. A selection: hits, their analogues and other compounds. The true share with any hit is near 7.9%. Calls come from the whole dose curve; as a rule, active = well fitted curve in the direction sought with a large enough effect; inconclusive = small, poorly fitted or top-dose-only effect, or another doubt; inactive = no such curve, though single readings can be large; an effect the other way counts as inactive or inconclusive. Potency is the fitted concentration of half-maximal effect.

SMILES	HT1080 IDH1KD tx	KB-3-1 tox	SW480 rerep	KB-V1 MDR tox	MCF10A rerep	HT1080-NT tox
O=C(COc1ccc(Cl)cc1)N(Cc1ccccc1)c1ccccn1	-14%	i	3%	i	?	-5%
COc1ccc(N(CC(=O)N2CCC(Cc3ccccc3)CC2)S(C)(=O)=O)cc1	-3%	i	5.8µM*	?	?	-2%
Cc1ccc(C)c(N2CCN(C(=O)C3CCN(c4nc(C)cc(C)n4)CC3)CC2)c1	?	?	1%	3.7µM*	3%	?
Cc1ccc(-n2nc3ccc(NC(=O)c4cccc([N+](=O)[O-])c4C)cc3n2)cc1	?	i	?	?	13µM*	?
Clc1ccc(-c2c[n+]3c(n2-c2ccccc2)SCC3)cc1	-2%	15µM*	-1%	i	5%	-13%
O=C(CCS(=O)(=O)c1ccc(F)cc1)Nc1nc(-c2ccccn2)cs1	0%	?	-19%	i	-1%	-27%
COc1ccc(CNC(=O)Cn2cnc3c(NCc4ccccc4)ncnc32)cc1	16µM*	10µM*	13µM*	i	?	15µM*
COc1cccc(-c2nn(C)c3sc(C(=O)NCc4ccco4)cc23)c1	?	?	9%	i	6.3µM*	-21%
CCOC(=O)c1c(NC(=O)CSc2nc3cc(Cl)ccc3s2)sc(C(C)=O)c1C	·	·	-4%	·	1%	·
Cc1ccc(NC(=O)C2SC(=Nc3ccccc3)C(C(=O)Nc3ccc(Cl)cc3)=C2N)cc1 (stereo not given)	-26%	i	-8%	i	21µM*	-22%
COc1ccccc1OCCCCn1c(-c2ccc(Cl)cc2)nc2ccccc2c1=O	·	i	·	i	·	·
CCn1c2ccccc2c2cc(NC(=O)c3ccc(=O)oc3)ccc21	29µM*	i	?	i	16µM*	?
COc1ccc(NC(=O)C2CCCN(C(=O)c3cnn(-c4ccccc4)c3-n3cccc3)C2)cc1 (stereo not given)	·	i	·	i	·	·
COc1ccccc1C(=O)Nc1ccccc1SCc1cc(=O)c2ccccc2[nH]1	·	i	·	i	·	·
CSc1nc(N)nc(SCC(=O)c2ccc(C)cc2)c1C#N	?	i	?	i	5.8µM*	?
NSc1nc(N)c2nc(-c3ccccc3)c(-c3ccccc3)nc2n1	-5%	?	-39%	i	-36%	-7%
COc1ccc(C(C(=O)NC2CCCC2)N(C(=O)c2snc(-c3ccc(F)cc3)c2N)c2ccc(F)cc2)cc1 (stereo not given)	?	?	16µM*	?	?	?
Cc1ccccc1N(CC(=O)N/N=C/c1ccc(F)cc1)C(=O)c1ccccc1	-9%	i	4%	i	5%	-8%
COc1ccc(CNC(=O)c2ccc(CS(=O)(=O)Cc3ccccc3F)o2)cc1	6%	i	-26%	?	0%	0%
O=C(N/N=C/c1ccc(O)cc1O)c1ccncc1	7.3µM*	?	?	?	0%	?
COC(=O)C1=C(C)N(c2cccc(OC)c2)C(=O)/C1=C\c1ccco1	-14%	i	-1%	i	-3%	-11%
COc1ccc(-c2nc3ccccn3c2NC2CCCCC2)cc1SC1CCCCC1	?	?	?	i	12µM*	?
COc1ccc(/C=C/c2cc(C(F)(F)F)[nH]c(=O)n2)cc1OC	-28%	?	16µM*	i	?	-6%
C#CCOCCOCCOCCNc1nc(N2CCN(C(=O)CCCCCCCCCCNC(=O)Cn3cc(CCCCCN)nn3)CC2)nc(N2CCN(C(=O)CCCCCCCCCCNC(=O)[C@@H](CCSC)n3cc(CCO)nn3)CC2)n1	-15%	?	-14%	i	?	-12%
COc1cc(OC)c(NC(=O)C(Cc2ccccc2)NS(=O)(=O)c2cccc3nsnc23)cc1Cl (stereo not given)	·	i	·	i	·	·
SMILES	HT1080 IDH1KD tx	KB-3-1 tox	SW480 rerep	KB-V1 MDR tox	MCF10A rerep	HT1080-NT tox
COc1cccc(OC)c1NC(=O)Cc1nn(C)c(=O)c2ccccc12	0%	i	-27%	i	5%	1%
CCOC(=O)C1(C)CCN1C(=O)c1cc(F)cc(F)c1 (stereo not given)	9%	i	·	i	·	17%
CS(=O)(=O)N1CCN(c2ccccc2NC(=O)c2cccs2)CC1	-3%	i	3%	i	-3%	-2%
O=C1CC(/C=C/c2ccco2)=Nc2ccccc2N1	0%	i	6%	i	4%	1%
Clc1ccccc1/C=N/Nc1cc(N2CCOCC2)ncn1	17%	i	1%	i	0%	-1%
COc1ccc(CC(=O)Nc2ccc(-c3cn4ccc(C)cc4n3)cc2)cc1	?	i	?	?	?	15µM*
O=C(Nc1ccccc1)C1Cc2c(-c3cccc(F)c3)ccnc2O1 (stereo not given)	-16%	i	·	i	·	4%
Cc1cccc(C)c1Cn1c(C)c(C(=O)NCc2ccc([N+](=O)[O-])cc2)sc1=O	?	?	·	2.6µM*	·	?
CN(C)CC1(C)Cc2ccsc2C1O (stereo not given)	14%	i	-4%	i	3%	12%
Cc1ccc(Nc2c(-c3ccccn3)nc3cc(C)ccn23)cc1	5.8µM*	?	7%	?	?	5.8µM*
CCOC(=O)c1[nH]c(C)c(CCC(=O)N2CCN(c3ccc(OC)cc3)CC2)c1C	·	i	·	i	·	·
CCc1c(C(=O)NC2CCCCC2)[nH]c(C)c1C(C)=O	18%	i	-19%	18µM*	14%	13%
